“And” between values parts separate entries of the source, which are not always exact repeats. Equal values may be shown once. Records with an inconclusive call do not appear. Values without a mark were called inactive. The source made the active and inactive calls. Calls come from the whole dose curve; as a rule, active = well fitted curve in the direction sought with a large enough effect; inconclusive = small, poorly fitted or top-dose-only effect, or another doubt; inactive = no such curve, though single readings can be large; an effect the other way counts as inactive or inconclusive.

The results in this text go back to PubChem BioAssay (NCATS).

Assay [1] can be described thus: Confirmatory screen GU Rhodamine qHTS for Zika virus inhibitors qHTS (AID 1347157). Note: potency is the fitted concentration of half-maximal effect; nearly all actives have a fitted effect of over 70% in size. The method, boiled down:
(§1)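 Buffer 10 mM Tris-HCl pH 8.0, 0.01% Tween 20. Unlinked protease 25 nM; compound preincubation 15 min, RT, protected from light. Substrate Rhod110, 1.5 microM; ~15% conversion in 15 min.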

A short description of assay [2]: ZIKV-mCherry secondary qHTS for Zika virus inhibitors (AID 1347158). Note: potency is the fitted concentration of half-maximal effect. The method, boiled down: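 Percent infection is the share of Hoechst-identified Vero nuclei with mCherry signal above 450 RFU (3 SD over negative controls). Cells were infected with recombinant ZIKV-mCherry at MOI 1 after compound addition and imaged 48–72 h later.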
For orientation: qHTS replaces the single test concentration by a dilution series.

Assay [3] concerns Zika virus NS2B-NS3 protease (unlinked complex). In words: Primary screen GU Rhodamine qHTS for Zika virus inhibitors: Unlinked NS2B-NS3 protease assay (AID 1347159). Note: nearly all actives have a fitted effect of over 60% in size. Note: potency is the fitted concentration of half-maximal effect. An outline of the steps: as §1
In assay [4] the test system is Zika virus NS2B-NS3 protease (linked construct). In words: Primary screen NINDS Rhodamine qHTS for Zika virus inhibitors (AID 1347160). Note: nearly all actives have a fitted effect of over 55% in size. Note: potency is the fitted concentration of half-maximal effect. An outline of the steps:
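Aprotinin served as in-plate control. Conditions: 25 nM linked NS2B-NS3, pH 8.0 Tris buffer, titrated compounds, 15 min preincubation and 15 min reaction with 1.5 microM Rhod110 substrate at room temperature.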

Assay [5] in a line: Confirmatory screen NINDS Rhodamine qHTS for Zika virus inhibitors (AID 1347161). Note: potency is the fitted concentration of half-maximal effect; nearly all actives have a fitted effect of over 60% in size. The method, boiled down:
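Kinetic fluorescence (Ex 480 nm, Em 540 nm) over 15 min with 1.5 microM Rhodamine110 peptide and 25 nM linked protease.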

Assay [6] relates to Zika virus NS2B-NS3 protease (linked). In words: 384 well plate NINDS AMC confirmatory qHTS for Zika virus inhibitors (AID 1347163). Note: nearly all actives have a fitted effect of over 50% in size. Note: potency is the fitted concentration of half-maximal effect. An outline of the steps:
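Fluorescence at 355/460 nm was read after 25 minutes of cleavage of 30 microM Ac-VKTGKR-AMC at room temperature, in the dark. Before substrate addition, compounds (up to 1 mM final) sat ~15 minutes with 5, 30 or 60 nM linked protease. Signals were normalized to no-enzyme and no-inhibitor wells.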

For assay [7], the system named is Zika virus NS2B-NS3 protease (linked construct). In words: 384 well plate NINDS Rhodamine confirmatory qHTS for Zika virus inhibitors (AID 1347164).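 Note: fluorescence from protease cleavage of Ac-LKRR-rhodamine 110 substrate; nearly all actives have a fitted effect of over 65% in size.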 Note: potency is the fitted concentration of half-maximal effect. An outline of the steps:
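Enzyme (final 5/30/60 nM) + cpd (DMSO), ~15 min; add Ac-LKRR-Rd 10 microM final; 25 min RT, dark; FI ex 485/em 538; normalized to no-enzyme, no-inhibitor ctrls; aprotinin intraplate ctrl.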

Assay [8] in a line: Vero cells viability qHTS for Zika virus inhibitors (AID 1347167). An outline of the steps: (§2)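 qHTS titration; 24-48 h compound exposure, 37 degrees C/5% CO2; DMEM, 4% FBS; CellTiter Glo ATP luminescence.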
Assay [9] can be described thus: HepG2 cells viability qHTS for Zika virus inhibitors (AID 1347168). The method, boiled down:
as §2

Assay [10] can be described thus: Tertiary RLuc qRT-PCR qHTS assay for Zika virus inhibitors (AID 1347169). Note: nearly all actives have a fitted effect of over 55% in size. Note: potency is the fitted concentration of half-maximal effect. An outline of the steps:
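Vero, 1,000 cells/well, o/n 37 C; cpd pinned in DMSO; ZIKV-RLuc Cambodian, MOI 1-2, 48-72 h 37 C; live-cell RLuc substrate, lum read at 1-1.5 h.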
For orientation: Quantitative PCR measures a nucleic acid by following its amplification.

Assay [11] relates to Zika virus NS2B-NS3 protease. Description: Primary screen GU AMC qHTS for Zika virus inhibitors (AID 1347154). Note: nearly all actives have a fitted effect of over 70% in size. Note: potency is the fitted concentration of half-maximal effect. The method, boiled down:
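Unlinked Zika NS2B hydrophilic domain–NS3 protease complex at 25 nM in 10 mM Tris-HCl pH 8.0, 0.01% Tween 20, with an AMC peptide substrate. Fluorescence change (340/450 nm) over 15 min at room temperature, normalized to controls, fitted to 4-parameter Hill.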

Turning to `N#Cc1ccc(N2N=C3c4ccc(C(=O)O)cc4CC[C@@H]3[C@@H]2C2CCCC2)cc1Cl`, the Potency in assay [1] is 2.21 µM (active); in assay [2], 2.51 µM (active); in assay [3], 1.41 µM (active); in assay [4], 2 µM (active); in assay [5], 1.75 µM (active); in assay [7] it was 4.47 µM (active). In assay [10], the Potency is 14.7 µM (active). Besides, the Potency entry in assay [6] was “inactive”. For the same molecule, the molecule was classed as inactive in assay [8] and in assay [9].
As for `O=S(=O)(c1ccccc1)N(CC(F)(F)F)c1ccc(C(O)(C(F)(F)F)C(F)(F)F)cc1`, the Potency result in [11] and in assay [4] was “inactive” in each case.
With `O=C(Nc1ccc(-c2ccc(Cl)c(Cl)c2)cc1)C1=C(O)c2ccccc2S(=O)(=O)N1`, the Potency is 2.48 µM (active) in assay [1]; 2.82 µM (active) in assay [3]; 3.98 µM (active) in [4]; 2.48 µM (active) in assay [5]; 44.7 µM (active) in assay [7]; 26.2 µM (active) in [10]. Further, the Potency result in assay [6] was “inactive”. The call in assay [8] and in assay [9] was inactive.
For `NC(=O)C1=CC2C3C=CC2C(OC3=O)O1` (stereo not given), in assay [3], the Potency result was “inactive”.
With `O=C(O)c1cccc(-c2ccc(-c3cn(C(=O)N4CCCCC4Cc4ccccc4)nn3)cc2)c1` (stereo not given), the Potency was 4.41 µM (active) in assay [1]; 3.98 µM (active) in [3]; 3.98 µM (active) in [4]; 3.5 µM (active) in assay [5]; 2.62 µM (active) in [10]. For the same molecule, the Potency result in [6] and in assay [7] was “inactive” each time. Also, the call in assay [8] and in assay [9] was inactive.
As for `NC(=O)C[C@@H](N)C(=O)O`, the Potency entry in assay [11] was “inactive”.
`COc1cc(C[C@H]2C(=O)OC[C@@H]2Cc2ccc(OC)c(OC)c2)ccc1O`: the Potency entry in assay [11], in [3] and in assay [4] was “inactive” each time.
Take `COc1cc2ncc(-c3ccccc3)nc2cc1OC`: the Potency in assay [11] was 6.31 µM (active) and 2.38 µM (active). Moreover, the Potency entry in assay [4] is “inactive”.
As for `CC(C)(C)Sc1c(CC(C)(C)C(=O)O)n(Cc2ccc(Cl)cc2)c2ccc(OCc3ccc4ccccc4n3)cc12`, the Potency is 3.93 µM (active) in assay [1]; 2.82 µM (active) in assay [3]; 4.47 µM (active) in assay [4]; 3.93 µM (active) in assay [5]; 14.1 µM (active) in assay [6]; 11.7 µM (active) in [10]. Further, the Potency entry in assay [7] was “inactive”. The result in assay [8] and in [9] was inactive.
On to `CC#C[C@@H](CC(=O)O)c1ccc(OCc2ccc(CN3CCC4(C=Cc5ccccc54)CC3)s2)cc1`, for which the Potency in assay [1] was 2.78 µM (active); in assay [3], 3.16 µM (active); in [4], 5.62 µM (active); in assay [5], 3.5 µM (active); in [6], 5.01 µM (active). Besides, in assay [2], the Potency result is “inactive”. Also, the result in [8] and in assay [9] was inactive.
`Oc1cccc(-c2c3nc(c(-c4cccc(O)c4)c4ccc([nH]4)c(-c4cccc(O)c4)c4nc(c(-c5cccc(O)c5)c5ccc2[nH]5)CC4)C=C3)c1`: the Potency is 22.4 µM (active) in assay [1], 20 µM (active) in [5] and 3.16 µM (active) in [6]. Moreover, in [2], the Potency entry is “inactive”.
As to `CC#C[C@@H](CC(=O)O)c1ccc(OCc2cccc(-c3ccc(C(F)(F)F)cc3)c2)cc1`, the Potency in assay [1] is 0.698 µM (active); in assay [4] it was 1.58 µM (active); in [5], 0.987 µM (active); in [7], 5.62 µM (active). Besides, the Potency entry in [6] was “inactive”. Also, the molecule was classed as inactive in assay [8] and in [9].
Take `C=C1/C(=C/C=C2\CCC[C@]3(C)[C@@H]([C@H](C)/C=C/[C@@H](C)C(C)C)CC[C@@H]23)C[C@@H](O)C[C@@H]1O`: the Potency is 49.4 µM (active) in assay [1], 31.6 µM (active) in assay [3], 49.4 µM (active) in assay [5] and 3.3 µM (active) in assay [10]. Moreover, the Potency entry in assay [4] is “inactive”.
Regarding `Cc1noc(-c2ccc(-c3ccc(CC(=O)O)cc3)cc2)c1NC(=O)O[C@H](C)c1ccccc1Cl`, the Potency is 5.55 µM (active) in assay [1]; 3.16 µM (active) in assay [3]; 4.47 µM (active) in [4]; 4.94 µM (active) in assay [5]; 20 µM (active) in assay [6]; 7.94 µM (active) in assay [7]. Also, the Potency in assay [10] is 14.7 µM (active). For the same molecule, the molecule was called inactive in assay [9].
Turning to `Cc1ccc(OC[C@H](O)[C@H](C)NC(C)C)c2c1CCC2`, the Potency result in assay [11] and in [4] was “inactive” throughout.
Turning to `COc1ccc2nccc(C(=O)CC[C@@H]3CCN(CC#Cc4cc(F)cc(F)c4F)C[C@@H]3C(=O)O)c2c1`, the Potency in assay [1] is 39.3 µM (active); in [3], 25.1 µM (active); in [5], 44.1 µM (active). The Potency entry in assay [4] and in [10] was “inactive” throughout.
On to `CCC(C)/C=C(C)/C=C/C1=CC2=CC(=O)C3(C)OC(C)(O)C(C(=O)OC)C3C2=CO1` (stereo not given), for which the Potency is 19.2 µM (active) in [1] and 21.5 µM (active) in assay [5]. Also, the Potency result in [4] and in assay [10] was “inactive” throughout.
For the molecule `CC(C)S(=O)(=O)NC[C@H](C)c1ccc(-c2ccc(CCNS(C)(=O)=O)cc2)cc1`, in assay [3], the Potency result was “inactive”.
In the case of `CCCCCCCOc1cc2c(cc1/C(C)=C/c1ccc(C(=O)O)cc1)C(C)(C)CCS2(=O)=O`, the Potency in assay [1] was 1.97 µM (active); in [3], 1.78 µM (active); in assay [5] it was 1.97 µM (active); in assay [10] it was 2.94 µM (active). Moreover, the outcome in assay [8] and in assay [9] was inactive.
As for `CCN(Cc1cc(Nc2nc(C)cn3c(-c4cn[nH]c4)cnc23)sn1)C(C)(C)CO`, the Potency entry in assay [3] and in assay [4] was “inactive” in each case.
In the case of `O=C(NCCN1CCOCC1)c1cc2c(Oc3ccc(NC(=O)C4(C(=O)Nc5ccc(F)cc5)CC4)cc3)ccnc2[nH]1`, the Potency entry in assay [3] and in assay [4] was “inactive” throughout.
For the molecule `C/C1=C\CCC2=CC(OC2=O)C(C)(C)/C=C/C1=O` (stereo not given), the Potency entry in assay [3] and in assay [4] was “inactive” each time.
In the case of `O=C(NC[C@H](O)CN1CCc2ccccc2C1)c1ccnc(NC2CCC2)c1`, the Potency result in [3] and in assay [4] was “inactive” in each case.
For the molecule `Cn1cc(-c2ccc(F)c(C(F)(F)F)c2)nc1C1CCN(c2ncnc3[nH]ncc23)CC1`, the Potency result in [3] and in assay [4] was “inactive” in each case.
As to `COCCN(C(=O)c1cc(OC)c(OC)c(OC)c1)c1nc(-c2ccccc2)cs1`, the Potency entry in assay [3] and in assay [4] was “inactive” throughout.
Turning to `CC(C)c1c(O)ccc2c1CC[C@H]1C(C)(C)CCC[C@]21C`, the Potency in [3] is 14.1 µM (active); in assay [4] it was 22.4 µM (active).
